Rows were chosen to be rich in hits. Some 0.67% of all compounds tested hit in one or more screens of this group.
BH1578 lux ind: induces V. cholerae light production without autoinducers | 350,000 tested, 0.16% active | activation, % at 18.7 µM | V. cholerae BH1578 lux reporter, luminescence, 6 h | AID 588436; in the data active = activation mostly above about 9.7%, no sharp cut-off
Sa ugtP lethal: kills S. aureus RN4220 lacking UgtP; S. aureus RN4220 ugtP deletion, OD600 growth, 16 h; growth inhibition, % (concentration not given with the values); AID 1259309; 330,000 tested, 0.54% active; in the data active = growth inhibition above about 68%
RN4220 kill: S. aureus RN4220 growth inhibition; OD600, 16 h; inhibition, % (no concentration beside the values); 330,000 tested, 0.33% active; AID 1259311; in the data active = inhibition above about 85%
TcdB GH inh: blocks C. difficile toxin B glycohydrolase activity. inhibition, % at 9.99 µM. 350,000 tested, 0.24% active. TcdB glycohydrolase enzymatic assay, plate reader. AID 652162; in the data active = inhibition above about 10%
Of the large screens only hits and unclear results are named; the others gave an inactive call; ! = not confirmed by another sample.

Cn1nnnc1SCC1=C(C(=O)O)N2C(=O)C(NC(=O)Cn3nc(C(F)F)cc3C3CC3)C2SC1 (stereo not given)	Sa ugtP lethal 100.7, RN4220 kill 100.1
Cc1nc2ccccc2nc1OCC(=O)Nc1ccc(F)cc1	TcdB GH inh 12.3
NC(N)=NS(=O)(=O)c1ccc(NC(=S)NC(=O)/C=C/c2ccccc2)cc1	none
CC(=NNC(=S)NCCc1ccccc1)c1cccc(Br)c1	none (no result: BH1578 lux ind, TcdB GH inh)
CC(C(=O)Nc1nc2ccc(F)cc2s1)N1C(=O)C2CC=CCC2C1=O (stereo not given)	none (no result: BH1578 lux ind, TcdB GH inh)
CCCCN(CC)S(=O)(=O)c1ccc(C(=O)Nc2nnc(-c3cccs3)o2)cc1	Sa ugtP lethal 94.7, RN4220 kill 92.9 (no result: BH1578 lux ind, TcdB GH inh)
O=C1C2C(C(=O)N1N=Cc1cc([N+](=O)[O-])c(O)cc1O)C1C=CC2C12CC2 (stereo not given)	none (no result: BH1578 lux ind, TcdB GH inh)
O=C(Nc1ccc(F)cc1)NC1(C(=O)NCc2ccc3c(c2)OCO3)CCCCC1	Sa ugtP lethal 100 (no result: TcdB GH inh)
COc1ccc(C=Cc2ccccc2)cc1C1C2C=CCC(C)C2C(=O)N1Cc1ccccc1 (stereo not given)	none (no result: BH1578 lux ind, TcdB GH inh)
S=c1[nH]nc(NC2CCCCC2)s1	TcdB GH inh 18 (no result: Sa ugtP lethal, RN4220 kill)
CCOC(=O)CNC(=O)c1cccnc1	none (no result: TcdB GH inh)
O=c1c2c(-c3ccccc3)csc2nc2c3ccccc3c(NCCN3CCOCC3)nn12	RN4220 kill 91
Cc1nnsc1S(=O)c1ccc(Cl)cc1 (stereo not given)	none
O=C(Nc1cccc([N+](=O)[O-])c1)c1ccc2ccccc2c1O	Sa ugtP lethal 86, RN4220 kill 86
CC1CCC(C(C)C)C(OC(=O)Cn2c(COc3ccccc3)[n+](C)c3ccccc32)C1 (stereo not given)	Sa ugtP lethal 100, RN4220 kill 101
CCCn1c(O)c(CN2CCCCC2)c(C)c(C#N)c1=O	none (no result: TcdB GH inh)
CCOC(=O)[C@@H]1[C@H]2COc3ccc(Br)cc3[C@@H]2N2C(=O)N(c3cccc(F)c3)C(=O)[C@]12C	TcdB GH inh 10.7 (no result: Sa ugtP lethal, RN4220 kill)
CCC(C)OC(=O)C[N+](C)(C)CCOC1CC2CCC1(C)C2(C)C (stereo not given)	none
COc1cc(/C=N/Nc2nc3ccccc3[nH]2)cc(OC)c1O	none (no result: Sa ugtP lethal, RN4220 kill, TcdB GH inh)
CC(/C=N/n1c(-c2ccncc2)n[nH]c1=S)=C\c1ccco1	TcdB GH inh 19 (no result: Sa ugtP lethal, RN4220 kill)
Cc1ccc(C2C3C(=O)N(C)C(=O)C3C3C(=O)Nc4ccccc4C(=O)N32)cc1 (stereo not given)	none (no result: BH1578 lux ind, TcdB GH inh)
CSc1ccc(Cl)c(C(=O)NCCOc2cc(C(C)C)ccc2C)c1	Sa ugtP lethal 97, RN4220 kill 96 (no result: TcdB GH inh)
O=C(O)c1cccnc1Sc1ccccc1Cl	none
Nc1ccc(NC(=S)Nc2ccccc2)cc1	none
C(=Nn1cnnc1)c1cccc(Oc2ccccc2)c1	none (no result: BH1578 lux ind, TcdB GH inh)
Cc1c(CCOC(=O)C23CC4CC(CC(C4)C2)C3)sc[n+]1Cc1ccccc1	none
CCN(CC)c1ccc(C=NNC(=O)Cc2ccc(OC)c(OC)c2)cc1	none (no result: BH1578 lux ind, TcdB GH inh)
Cc1ccccc1NC(=O)CCC(=O)NN=Cc1cc([N+](=O)[O-])ccc1O	Sa ugtP lethal 85, RN4220 kill 95 (no result: BH1578 lux ind, TcdB GH inh)
O=[N+]([O-])c1ccc(O)c(C=NNc2ccc(S(=O)(=O)O)cc2)c1	RN4220 kill 89
O=C(O)c1cccnc1SCc1ccccc1Cl	TcdB GH inh 11.2
COc1ccc(OCc2cc(-c3ccc(Cl)cc3)no2)cc1	TcdB GH inh 18.9
O=[N+]([O-])c1ccc(C(O)C(CO)NC(=S)Nc2ccccc2)cc1 (stereo not given)	none
O=C1C(=Cc2cccnc2)Sc2ccccc21	none (no result: BH1578 lux ind, TcdB GH inh)
CC1CCN(CC(=O)Nc2ccc(Br)cc2[N+](=O)[O-])CC1	none
O=C(NC(=S)Nc1ccc(O)cc1)c1ccccc1Cl	TcdB GH inh 17
Cc1ccc2occ(C=NNC(=O)c3ccccc3O)c(=O)c2c1	none (no result: BH1578 lux ind, TcdB GH inh)
COc1cc(OC)nc(Oc2cc(C=NO)ccc2OC)n1	none (no result: BH1578 lux ind, TcdB GH inh)
COc1ccc(OC)c(NC(=O)CSCC(=O)O)c1	BH1578 lux ind 17 (no result: TcdB GH inh)
Cc1ccccc1S(=O)(=O)N1CCCc2nc(C)c(C)cc21	TcdB GH inh 10.8 (no result: BH1578 lux ind, Sa ugtP lethal, RN4220 kill)
CCn1c(SCC(=O)NN=CC=Cc2ccco2)nc2ccccc21	none (no result: BH1578 lux ind, TcdB GH inh)
CC(C)Cc1nc(N2CCCCC2)c(C#N)c2c1CCC2	Sa ugtP lethal 86.5 (no result: TcdB GH inh)
COc1ccc(CC(C)=NNC(=S)Nc2ccccc2F)cc1	none (no result: BH1578 lux ind, TcdB GH inh)
CCC(=O)c1cn(CC(=O)Nc2cccc(C)c2C)c2ccccc12	TcdB GH inh 14.1
O=C(c1nnsc1S(=O)c1ccc(Cl)cc1)N1CCOCC1 (stereo not given)	Sa ugtP lethal 101, RN4220 kill 95
COC(=O)C1=C(C(=O)OC)C2Nc3ccccc3[C@@]23CC(C(=O)OC)N(C(=O)c2cc(C)oc2C)C3=N1 (stereo not given in full)	none (no result: BH1578 lux ind, TcdB GH inh)
CC(N)C(=O)NC(C(=O)N1CCCC1C(=O)NC(c1ccccc1)c1ccccc1)C(C)C (stereo not given)	TcdB GH inh 11
CCOC1OC(C(=O)N2CCN(Cc3ccc4c(c3)OCO4)CC2)=CC(c2ccccc2)C1CCCO (stereo not given)	none (no result: BH1578 lux ind, TcdB GH inh)
O=C(CNS(=O)(=O)c1ccc([N+](=O)[O-])cc1)N/N=C\c1ccc(O)cc1	TcdB GH inh 13.6 (no result: Sa ugtP lethal, RN4220 kill)
CCCCC=CC(NC(=O)c1ccc(-c2ccccc2)cc1)c1ccccc1 (stereo not given)	none (no result: BH1578 lux ind, TcdB GH inh)
CCCCCCOC(=O)C[N+](C)(C)CCOC1CC2CCC1(C)C2(C)C (stereo not given)	none (no result: TcdB GH inh)
CCOC(=O)C1C2COc3ccc(C)cc3C2N2C(=O)CN(Cc3ccc(C)cc3)C(=O)[C@@]12C (stereo not given in full)	none (no result: BH1578 lux ind, TcdB GH inh)
COc1cc(O)c2c(=O)c3c(OC4OC(CO)C(O)C(O)C4O)ccc(O)c3oc2c1 (stereo not given)	none (no result: BH1578 lux ind, TcdB GH inh)
COc1ccc(C=NNC(=O)c2cc(C)oc2C)cc1O	TcdB GH inh 10
O=C(Nc1nnc(C2CC2)o1)c1ccc(S(=O)(=O)N2CCCc3ccccc32)cc1	Sa ugtP lethal 94.3, RN4220 kill 89.1
CC(=O)Nc1ccc(N(C(=O)c2ccco2)C(C(=O)NC2CCCCC2)c2ccccc2)cc1 (stereo not given)	none
COc1cccc(N2CCN(C(=O)c3ccc(CS(=O)Cc4ccc(Cl)cc4)o3)CC2)c1 (stereo not given)	Sa ugtP lethal 92
CC(=O)C(=CN(C)C)C(=O)Nc1ccc(Cl)cc1Cl	none (no result: BH1578 lux ind, TcdB GH inh)
CCOC(=O)C1C2COc3ccc(OC)cc3C2N2C(=O)c3cc(F)c(F)cc3NC(=O)[C@@]12C (stereo not given in full)	none (no result: BH1578 lux ind, TcdB GH inh)
O=C(CC(=O)N/N=C/c1ccc(O)cc1)N/N=C/c1ccc(O)cc1	TcdB GH inh 24.4 (no result: Sa ugtP lethal, RN4220 kill)
O=C(N=Nc1c(O)[nH]c2ccccc12)Nc1ccccc1	none (no result: BH1578 lux ind, Sa ugtP lethal, RN4220 kill)
COc1ccc(N2CCN(C(=O)c3ccc(CS(=O)Cc4ccc(C)cc4)o3)CC2)cc1 (stereo not given)	Sa ugtP lethal 96
O=C(NC(=S)Nc1ccccc1Br)C1CC1	none
O=C(CN1C(=O)NC2(CCCc3ccccc32)C1=O)NCc1cccs1 (stereo not given)	TcdB GH inh 15.0
CCCCCCn1c(=O)c(C(=O)Nc2ncccc2C)c(O)c2ccccc21	Sa ugtP lethal 88.6
O=[N+]([O-])c1ccc(O)c(C=Nc2ccc3c(c2)OCCO3)c1	RN4220 kill 92 (no result: TcdB GH inh)
Clc1cccc(CSc2nnc(-c3c[nH]c4ccccc34)o2)c1	none (no result: TcdB GH inh)
